This is part of a sample that, as a whole, favours compounds with a hit. Of some 83,000 tested, about 20% had one in any assay.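 Single-concentration screen, 48 h exposure, 96-well plates. Endpoint: percent growth. Below 10 = active.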 Active and inactive are the calls of the source.

The experiment concerns HL-60(TB) leukemia. Kind of experiment: NCI-60 one-dose screen, 48 h (100 = growth as untreated, 0 = no growth, -100 = all killed). Conditions: 10 µM unless noted.
As for `CC[C@]1(O)CC2CN(CCc3c([nH]c4ccccc34)C(C(=O)OC)(c3cc4c(cc3OC)N(C=O)[C@H]3[C@@](O)(C(=O)OC)[C@H](OC(C)=O)[C@]5(CC)[C@@H]6C[C@@H]6CN6CC[C@]43[C@@H]65)C2)C1` (stereo not given in full), the growth was 0.642% (active).

`O=C(Oc1ccccc1Cl)c1ccc(Cl)cc1Cl`: the growth was 106% (inactive).

In the case of `O=[N+]([O-])c1cc(NS(=O)(=O)c2ccccc2)ccc1NS(=O)(=O)c1ccccc1`, the growth was 113% (inactive).

Take `CC(CN(C)C)Oc1ccccc1NC1=C(Cl)C(=O)C(Nc2ccccc2OC(C)CN(C)C)=C(Cl)C1=O` (stereo not given): the growth is -41.8% (active).

Consider `O=S=Nc1ccc([N+](=O)[O-])cc1`, for which the growth is 102% (inactive).

Regarding `O=C(NNc1ccccc1)c1ncc[nH]1`, the growth is 7.71% (active).

With `Fc1ccc(-c2nc(Nc3ccc(-c4nc5ccccc5[nH]4)cc3)nc(N3CCOCC3)n2)cc1`, the growth was -81.4% (active).

Turning to `COc1cc(C2C(C(=O)OCc3ccccc3)=C(C)NC(C)=C2C(=O)OCc2ccccc2)cc(OC)c1OC`, the growth is 5.01% (active).

For `CCn1cc(C(=O)NN=C2CCCC2)c(=O)c2ccc(C)nc21`, the growth is 98.8% (inactive).

Consider `Cc1ccc2c(n1)C(=O)C(Oc1ccc(F)cc1)=CC2=O`, for which the growth is 54% (inactive).

As to `CCCc1cc2cc(-n3nc(C)c4c3CC(C)(C)CC4=O)cc(NC3CCSCC3)c2c(=O)[nH]1`, the growth is 49.4% (inactive).

For `CCS(=O)(=O)N1CCN(c2ccc(Nc3ncc(C(N)=O)c(NC4CC4)n3)cc2)CC1`, the growth was 71.2% (inactive).

Regarding `COc1ccc2nc3cc(Cl)ccc3c(N3CCN(c4nccc(NCc5ccccc5)n4)CC3)c2c1`, the growth is 61.7% (inactive).

On to `COc1ccc2nc(NC(=O)c3cc(-c4ccc(F)cc4)n4nc(-c5ccccc5)cc4n3)sc2c1`, for which the growth was 98.7% (inactive).

As to `CCC(=O)Oc1ccc(/C=N/NC(N)=S)nc1`, the growth was 19.9% (inactive).

On to `O=C(Nc1nc(-c2ccccc2)cs1)c1cc(-c2ccc(Br)cc2)nc2ccccc12`, for which the growth is 31.5% (inactive).

With `CCOc1cccnc1/C=N/NC(N)=S`, the growth is -17% (active).

Regarding `CC(C)C(C)C(N)C(=O)O` (stereo not given), the growth is 97.9% (inactive).

In the case of `CCC(=O)Nc1ccccc1C#C/C=C\C#Cc1ccccc1C(F)(F)F`, the growth is 17.3% (inactive).

Turning to `COC(=O)C[C@@H]1CC=CC(=O)/C1=C(O)/C=C/c1ccccc1`, the growth is -10.7% (active).

`Cc1ccc(/C=C2\CN(C(=O)CCN3CCC(=NO)CC3)C/C(=C\c3ccc(C)cc3)C2=O)cc1`: the growth was -11.3% (active).

As for `Oc1c(Br)cc(Br)c2ccc(Cn3cc(-c4ccc(C(F)(F)F)cc4)nn3)nc12`, the growth is -5.83% (active).

For `Cc1cc(O[C@@H]2O[C@@H](C)[C@H](O)[C@@H](O)[C@H]2O)c2c3c(c(O[C@@H]4O[C@@H](C)[C@H](O)[C@@H](O)[C@H]4O)cc2c1)C(=O)c1c(O)cccc1C3=O`, the growth is 64.9% (inactive).

In the case of `COc1ccc(C(=O)Nc2cccc(-c3cc(=O)c4c(OC)c(OC)c(OC)cc4o3)c2)cc1`, the growth was 44.8% (inactive).

`Nc1cc(Br)cc2c1[nH]c(=O)c1ccccc12`: the growth was 91.6% (inactive).

As for `COc1cc2nccc(Oc3ccc(NC(=O)C4(C(=O)Nc5ccc(F)cc5)CC4)cc3)c2cc1O`, the growth is 54.5% (inactive).

In the case of `Cc1nc2sc(C(=O)Nc3ccc(Br)cc3)c(N)c2cc1C(O)c1ccccc1` (stereo not given), the growth was 22.4% (inactive).

Turning to `O=C(Nc1cccc2[nH]c(C(F)(F)F)nc12)c1ccc(-n2cnnn2)cc1`, the growth was 1.31% (active).

Turning to `O=C(O)c1ccccc1Cc1ccc2c(c1)CCCC2`, the growth is 130% (inactive).

As to `COc1cc(N2C(=O)[C@H](c3ccccc3)C2c2ccc(SC)cc2)cc(OC)c1OC` (stereo not given in full), the growth is -45.7% (active).

With `O=C1c2cccnc2C(=O)c2c1c(C(=O)OCCCN1CCCCC1)c1ccccn21`, the growth was -21.6% (active).

As for `O=C1Nc2ccccc2/C1=C/c1cccn1CCCCCn1c2ccccc2c(=O)c2ccccc21`, the growth was 47.6% (inactive).

Turning to `CC(C)(N)COS(=O)(=O)O`, the growth is 94.4% (inactive).

As to `CCOC(=O)c1ccc(C(=N)N)cc1`, the growth is 103% (inactive).

`O=C1CSc2ccccc2N1`: the growth was 121% (inactive).

Consider `Cc1cc(=O)[nH]c(NN=C2CCCC2)n1`, for which the growth was 94.6% (inactive).

On to `O=C(N/N=C\c1c(O)ccc2ccccc12)C1CC1`, for which the growth was 1.22% (active).

Turning to `C=C1C(=O)O[C@H]2[C@H]1CC/C(COC(=O)CCCCC(=O)OC/C1=C/CC[C@@]3(C)O[C@H]3[C@H]3OC(=O)C(=C)[C@@H]3CC1)=C\CC[C@@]1(C)O[C@@H]21`, the growth is 2.37% (active).

Regarding `N#Cc1c(-c2ccccc2)c(C#N)c2c(C#N)c(N)nn2c1N`, the growth was -17.2% (active).

In the case of `CC(C)C1=CC2=C(C=O)C[C@@H]3[C@](C)(CCC[C@@]3(C)C(=O)OCC#CCN3CCCC3)[C@H]2CC1`, the growth was 54.5% (inactive).
